Data published in ChEMBL document CHEMBL3988442, “University of Dundee, Small-Polar-MMV Screening Library” (2021).
For some assays here: Potency and affinity values are given separately.

Key:
Set-up in all cases: scale not given: direction of the effect not stated beside the values
[1] = molecular target: Protein translocase subunit SecA (Escherichia coli (strain K12)) (UniProt P10408); experiment: Assay to Identify E. coli SecA ATPase Inhibitors; assay type: functional; settings: 30 µM
[2] = molecular target: T1, Ubiquitin-activating enzyme e1, putative (Leishmania donovani (strain BPK282A1)) (UniProt E9BSI1); experiment: Leishmania donovani Ubiquitin Activating Enzyme (LdE1); assay type: functional; settings: 30 µM
T1 sequence (whole entry): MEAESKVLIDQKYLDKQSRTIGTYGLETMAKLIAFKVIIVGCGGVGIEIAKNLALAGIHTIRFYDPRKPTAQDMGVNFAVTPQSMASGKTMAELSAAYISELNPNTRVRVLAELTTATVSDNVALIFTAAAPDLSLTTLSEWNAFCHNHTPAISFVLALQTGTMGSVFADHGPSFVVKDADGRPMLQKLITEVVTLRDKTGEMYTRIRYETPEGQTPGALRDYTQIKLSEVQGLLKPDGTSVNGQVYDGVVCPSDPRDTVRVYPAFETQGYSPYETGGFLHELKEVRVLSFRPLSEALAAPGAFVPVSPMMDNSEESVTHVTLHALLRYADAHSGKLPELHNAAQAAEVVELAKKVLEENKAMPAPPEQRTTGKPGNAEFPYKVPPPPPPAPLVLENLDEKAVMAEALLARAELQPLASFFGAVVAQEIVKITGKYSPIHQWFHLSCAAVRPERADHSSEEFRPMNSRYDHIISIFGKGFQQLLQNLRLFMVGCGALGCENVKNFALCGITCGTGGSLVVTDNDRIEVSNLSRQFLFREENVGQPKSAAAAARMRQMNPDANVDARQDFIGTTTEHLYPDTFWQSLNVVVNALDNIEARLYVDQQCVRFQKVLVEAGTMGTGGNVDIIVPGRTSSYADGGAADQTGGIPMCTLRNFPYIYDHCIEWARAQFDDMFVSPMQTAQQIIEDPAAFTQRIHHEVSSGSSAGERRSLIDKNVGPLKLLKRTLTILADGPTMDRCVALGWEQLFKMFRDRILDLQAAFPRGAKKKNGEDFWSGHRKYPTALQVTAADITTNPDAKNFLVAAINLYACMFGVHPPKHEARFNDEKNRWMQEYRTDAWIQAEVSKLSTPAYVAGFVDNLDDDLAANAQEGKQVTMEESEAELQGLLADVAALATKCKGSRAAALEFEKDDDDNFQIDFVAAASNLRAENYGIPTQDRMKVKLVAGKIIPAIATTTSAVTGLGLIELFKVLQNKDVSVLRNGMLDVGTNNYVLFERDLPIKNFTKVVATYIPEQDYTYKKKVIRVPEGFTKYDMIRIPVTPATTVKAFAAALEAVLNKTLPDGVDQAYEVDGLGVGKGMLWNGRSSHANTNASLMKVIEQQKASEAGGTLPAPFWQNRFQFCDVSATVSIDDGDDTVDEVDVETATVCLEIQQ

[3] = molecular target: AMP-activated protein kinase, AMPK (Homo sapiens) (UniProt P54646+O43741+P54619+Q9UGJ0+Q9Y478+Q13131+Q9UGI9); experiment: AMP-dependent Kinase enzyme assay. An in vitro enzyme assay that detects ADP turnover that is directly proportional to AMPK activity. This uses naive AMPK that is activated during the assay with MK-8722; assay type: functional; settings: 30 µM
[4] = molecular target: Sialic acid-binding Ig-like lectin 9 (Homo sapiens) (UniProt Q9Y336); experiment: Hs-Siglec9 ALPHAscreen SOP 20170721; settings: 10 µM
Sialic acid-binding Ig-like lectin 9 (Homo sapiens), sequence (Q9Y336 whole entry): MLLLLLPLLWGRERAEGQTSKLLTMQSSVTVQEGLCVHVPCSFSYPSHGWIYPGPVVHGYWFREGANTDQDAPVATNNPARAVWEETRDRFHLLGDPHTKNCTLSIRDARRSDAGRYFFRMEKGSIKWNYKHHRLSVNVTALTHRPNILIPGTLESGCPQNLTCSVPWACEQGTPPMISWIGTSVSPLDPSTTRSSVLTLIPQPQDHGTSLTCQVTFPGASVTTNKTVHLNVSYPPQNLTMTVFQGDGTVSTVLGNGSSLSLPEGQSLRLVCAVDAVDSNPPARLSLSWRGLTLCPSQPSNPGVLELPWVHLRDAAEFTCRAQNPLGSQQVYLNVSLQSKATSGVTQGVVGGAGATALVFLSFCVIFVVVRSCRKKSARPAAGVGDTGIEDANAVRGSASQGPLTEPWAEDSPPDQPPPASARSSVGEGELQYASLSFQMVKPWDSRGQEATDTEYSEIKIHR

Trypanosoma cruzi = experiment: Trypanosoma cruzi phosphomannomutase and mannose-1-phosphate guanylyltransferase assay; assay type: functional; settings: 10 µM
[5] = molecular target: T2, Arginase-2, mitochondrial (Homo sapiens) (UniProt P78540); experiment: in vitro enzyme assay to detect the production of urea directly proportional to the activity of Arginase II; assay type: functional; settings: 33.3 µM; note: in the data most compounds retested in dose-response had high values
T2 sequence (whole entry): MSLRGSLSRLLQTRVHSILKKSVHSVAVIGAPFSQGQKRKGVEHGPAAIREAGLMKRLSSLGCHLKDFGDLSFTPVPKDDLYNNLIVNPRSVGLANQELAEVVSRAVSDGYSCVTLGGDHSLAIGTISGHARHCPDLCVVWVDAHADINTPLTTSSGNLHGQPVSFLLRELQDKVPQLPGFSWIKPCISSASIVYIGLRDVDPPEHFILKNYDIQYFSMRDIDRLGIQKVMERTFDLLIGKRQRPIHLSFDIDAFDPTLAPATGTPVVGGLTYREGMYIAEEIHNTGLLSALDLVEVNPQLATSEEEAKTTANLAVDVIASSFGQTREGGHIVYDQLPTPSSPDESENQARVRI

[6] = molecular target: T3, Proteasome subunit beta (Trypanosoma cruzi) (UniProt O96673); experiment: Trypanosoma cruzi proteasome chymotrypsin-like activity (TcProtChymo) assay.; note: in the data most compounds retested in dose-response had high values; assay type: functional; settings: 9.37 µM
T3 sequence (whole entry): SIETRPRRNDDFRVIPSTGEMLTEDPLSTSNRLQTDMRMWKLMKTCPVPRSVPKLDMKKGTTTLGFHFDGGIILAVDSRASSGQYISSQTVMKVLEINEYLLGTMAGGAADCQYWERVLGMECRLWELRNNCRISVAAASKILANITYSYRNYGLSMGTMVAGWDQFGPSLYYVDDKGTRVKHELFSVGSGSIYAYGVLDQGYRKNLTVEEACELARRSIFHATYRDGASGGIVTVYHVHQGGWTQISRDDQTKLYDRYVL

Homo sapiens = organism: Homo sapiens; experiment: To identify inhibition of the IFN signalling (Jak-Stat) pathway via expression of an eGFP reporter gene under the control of an IFN-stimulated response element (ISRE) containing MxA promoter.; assay type: functional; settings: 30 µM
[7] = molecular target: T4, Tyrosyl-tRNA synthetase, putative (Trypanosoma cruzi (strain CL Brener)) (UniProt Q4DSP6); experiment: Trypanosoma cruzi tyrosyl tRNA synthetase (TcYRS) _High Tyrosine SOP; assay type: functional; settings: 30 µM; note: in the data most compounds retested in dose-response had high values
T4 sequence (whole entry): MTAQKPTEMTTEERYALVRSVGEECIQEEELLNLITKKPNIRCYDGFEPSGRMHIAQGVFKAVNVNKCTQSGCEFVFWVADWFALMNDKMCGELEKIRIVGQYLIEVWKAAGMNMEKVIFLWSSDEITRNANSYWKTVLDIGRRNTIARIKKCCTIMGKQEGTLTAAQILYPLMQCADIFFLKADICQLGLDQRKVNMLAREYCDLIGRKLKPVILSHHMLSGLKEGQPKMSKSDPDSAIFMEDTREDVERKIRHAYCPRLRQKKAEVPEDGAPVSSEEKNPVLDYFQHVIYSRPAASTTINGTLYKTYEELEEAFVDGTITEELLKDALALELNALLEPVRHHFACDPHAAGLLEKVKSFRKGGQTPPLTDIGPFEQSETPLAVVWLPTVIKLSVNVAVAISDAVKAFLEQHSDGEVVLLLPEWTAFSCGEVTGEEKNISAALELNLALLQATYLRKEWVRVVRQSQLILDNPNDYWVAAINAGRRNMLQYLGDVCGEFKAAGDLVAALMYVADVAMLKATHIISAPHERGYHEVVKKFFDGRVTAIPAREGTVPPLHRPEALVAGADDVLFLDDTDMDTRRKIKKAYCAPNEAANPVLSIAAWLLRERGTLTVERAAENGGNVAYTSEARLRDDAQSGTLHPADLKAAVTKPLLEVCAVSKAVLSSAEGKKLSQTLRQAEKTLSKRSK

[8] = molecular target: T4, Tyrosyl-tRNA synthetase, putative (Trypanosoma cruzi (strain CL Brener)); experiment: Trypanosoma cruzi tyrosyl tRNA synthetase (TcYRS) SOP; assay type: functional; settings: 30 µM
[9] = molecular target: Chromo domain-containing protein 1 (Saccharomyces cerevisiae (strain ATCC 204508 / S288c) (Baker's yeast)) (UniProt P32657); experiment: ScCHD-1 Enzyme Inhibition Assay; assay type: functional; settings: 30 µM; note: in the data most compounds retested in dose-response had high values
Chromo domain-containing protein 1 (Saccharomyces cerevisiae (strain ATCC 204508 / S288c) (Baker's yeast)), sequence (P32657 whole entry, the tested form may be a part): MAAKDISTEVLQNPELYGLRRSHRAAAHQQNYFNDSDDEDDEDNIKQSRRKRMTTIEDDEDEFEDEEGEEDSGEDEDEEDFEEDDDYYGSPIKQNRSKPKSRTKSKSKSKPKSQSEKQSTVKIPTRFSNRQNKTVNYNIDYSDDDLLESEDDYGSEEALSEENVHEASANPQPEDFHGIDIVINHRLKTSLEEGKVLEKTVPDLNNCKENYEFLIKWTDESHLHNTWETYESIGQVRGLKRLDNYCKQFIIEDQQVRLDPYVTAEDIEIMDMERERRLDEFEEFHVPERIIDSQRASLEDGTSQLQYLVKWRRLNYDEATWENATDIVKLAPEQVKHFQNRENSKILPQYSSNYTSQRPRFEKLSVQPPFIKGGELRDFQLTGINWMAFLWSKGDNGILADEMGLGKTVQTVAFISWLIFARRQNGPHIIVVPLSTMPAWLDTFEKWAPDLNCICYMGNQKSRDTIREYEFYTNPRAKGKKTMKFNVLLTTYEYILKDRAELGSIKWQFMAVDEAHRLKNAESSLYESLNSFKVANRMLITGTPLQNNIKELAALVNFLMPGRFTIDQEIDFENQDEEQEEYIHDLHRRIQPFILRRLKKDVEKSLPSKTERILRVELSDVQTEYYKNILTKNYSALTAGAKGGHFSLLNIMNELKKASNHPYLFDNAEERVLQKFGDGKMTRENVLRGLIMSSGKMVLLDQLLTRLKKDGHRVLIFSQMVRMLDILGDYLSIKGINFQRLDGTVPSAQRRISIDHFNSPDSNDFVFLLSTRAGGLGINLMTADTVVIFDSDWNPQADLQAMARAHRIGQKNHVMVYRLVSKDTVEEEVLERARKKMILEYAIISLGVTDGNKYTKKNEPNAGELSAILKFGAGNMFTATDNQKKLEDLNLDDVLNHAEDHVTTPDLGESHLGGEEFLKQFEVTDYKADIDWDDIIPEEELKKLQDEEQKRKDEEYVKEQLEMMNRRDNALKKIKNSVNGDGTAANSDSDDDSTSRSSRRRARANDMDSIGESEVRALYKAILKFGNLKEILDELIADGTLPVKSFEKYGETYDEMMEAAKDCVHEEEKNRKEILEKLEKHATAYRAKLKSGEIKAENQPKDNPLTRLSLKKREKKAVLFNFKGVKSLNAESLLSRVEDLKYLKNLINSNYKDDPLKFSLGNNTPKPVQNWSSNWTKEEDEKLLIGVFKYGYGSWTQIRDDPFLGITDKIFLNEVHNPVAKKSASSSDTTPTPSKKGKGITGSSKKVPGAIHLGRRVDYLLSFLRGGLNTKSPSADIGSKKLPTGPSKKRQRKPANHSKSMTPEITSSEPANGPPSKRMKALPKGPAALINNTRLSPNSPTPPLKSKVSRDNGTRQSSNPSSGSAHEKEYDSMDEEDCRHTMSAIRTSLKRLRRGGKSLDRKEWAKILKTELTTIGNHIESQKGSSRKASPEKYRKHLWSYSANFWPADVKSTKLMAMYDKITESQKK

Protein translocase subunit SecA (Escherichia coli (strain K12)), sequence (P10408 whole entry): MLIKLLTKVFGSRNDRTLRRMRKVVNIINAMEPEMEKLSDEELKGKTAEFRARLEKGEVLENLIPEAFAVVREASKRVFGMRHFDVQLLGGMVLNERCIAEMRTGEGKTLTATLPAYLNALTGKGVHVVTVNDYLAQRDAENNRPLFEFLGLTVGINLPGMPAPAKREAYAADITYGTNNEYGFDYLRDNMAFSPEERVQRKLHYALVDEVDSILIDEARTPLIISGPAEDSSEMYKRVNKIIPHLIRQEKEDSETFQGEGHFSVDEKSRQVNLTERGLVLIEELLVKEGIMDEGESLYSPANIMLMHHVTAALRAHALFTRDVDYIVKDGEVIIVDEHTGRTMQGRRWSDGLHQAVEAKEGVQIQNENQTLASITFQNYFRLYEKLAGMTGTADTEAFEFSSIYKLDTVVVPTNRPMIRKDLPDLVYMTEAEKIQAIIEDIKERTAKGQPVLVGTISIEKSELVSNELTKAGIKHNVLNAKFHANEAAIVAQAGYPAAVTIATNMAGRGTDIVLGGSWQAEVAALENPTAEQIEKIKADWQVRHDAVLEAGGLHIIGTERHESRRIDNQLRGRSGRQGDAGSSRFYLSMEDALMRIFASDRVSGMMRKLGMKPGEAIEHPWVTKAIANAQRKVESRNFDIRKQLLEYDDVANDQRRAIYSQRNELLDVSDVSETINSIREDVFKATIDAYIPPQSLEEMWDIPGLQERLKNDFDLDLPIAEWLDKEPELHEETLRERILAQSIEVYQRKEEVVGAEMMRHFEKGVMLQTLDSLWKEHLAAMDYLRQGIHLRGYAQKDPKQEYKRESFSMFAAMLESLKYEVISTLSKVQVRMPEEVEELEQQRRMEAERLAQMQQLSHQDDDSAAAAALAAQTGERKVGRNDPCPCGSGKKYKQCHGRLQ

| Structure (SMILES) | Percent Effect [1] [%] | Percent Effect [2] [%] | Percent Effect [3] [%] | Percent Effect [4] [%] | Percent Effect (Trypanosoma cruzi) [%] | Percent Effect [5] [%] | Percent Effect [6] [%] | Percent Effect (Homo sapiens) [%] | Percent Effect [7] [%] | Percent Effect [8] [%] | Percent Effect [9] [%] |
| --- | --- | --- | --- | --- | --- | --- | --- | --- | --- | --- | --- |
| CCn1nc2c(cc1=O)CN(Cc1nc(N)c3ccccc3n1)CC2 | -5.07 | 5.48 | -62.9 | 1.04 | 3.92 | 3.64 | 14.6 | -3.85 | 2.15 | 12.5 | -7.75 |
| c1ncn(Cc2cnc3n2CCN(Cc2ccsc2)CC3)n1 | -7.34 | 5.33 | 7.1 | 2.34 | -5.32 | -2.1 | 5.9 | 14.2 | 2.13 | 8.97 | 2.03 |
| CCOc1cccc(C(=O)NCCC(=O)Nc2ccncc2)c1 | -1.91 | -5.26 | 3.2 | -0.438 | -2.43 | 8.28 | 13.7 | 3.36 | 4.25 | 10.4 | -3.67 |
| Cc1nn(C)c2c(=O)n(CC(=O)Nc3cc(Cl)cc(Cl)c3)nnc12 | 0.37 | 12 | 0.0353 | 1.72 | -6.29 | -1.58 | 19.6 | 12.4 | 2.12 | 10.3 | -8.24 |
| N#Cc1cccnc1NCCNC(=O)N1CCCC(C(F)(F)F)C1 (configuration not stated) | -0.35 | 10.8 | -2.73 | 11.1 | 4.83 | 13.3 | 19 | 23.4 | 4.76 | 19.5 | -4.05 |
| Cc1nc(C)n(CC2CN(c3nnc(C)c(C)c3C#N)CCO2)n1 (configuration not stated) | -5.18 | 7.89 | 1.44 | 6.73 | 1.13 | 2.68 | 8.52 | 1.18 | 7.35 | 12.2 | 0.234 |
| CN(CCc1ccccc1)Cc1cc(C(=O)N2CCN(C)C(=O)C2)no1 | -3.15 | 19.2 | -1.8 | 11 | 1.19 | -6.79 | 19.3 | 5.79 | 7.29 | 23.5 | -7.74 |
| O=C(NC[C@]12COC[C@H]1CN(C1CCOCC1)C2)c1ccco1 | -5.25 | 10.7 | 4.78 | -6.09 | -2.17 | 8.16 | 12.8 | 5.24 | 9.57 | 8.97 | 0.371 |
| O=C1CC2(CCN(c3nncs3)C2)CN1c1ccccc1 (configuration not stated) | -2.98 | 5.41 | -3.44 | 2.02 | -5.66 | 4.58 | 12.4 | -3.33 | 4.95 | 11 | 0.436 |
| Nc1ncc2c(n1)CN(C1CCCC1)C2=O | -4.34 | 10.4 | -3.73 | 9.11 | 4.82 | -168 | 19.5 | -17.3 | 10.8 | 21 | 121 |
| CCc1nc2n(n1)CC(NCc1ncc(-c3ccccc3)o1)CC2 (configuration not stated) | -1.59 | -2.63 | 0.215 | 5.65 | 1.21 | 1.8 | 4.65 | -5.2 | 3.45 | -23.5 | -5.56 |
| CNC(=O)NC(=O)CN1CCC(c2cccc(F)c2)C1 (configuration not stated) | -1.99 | 0 | 5.35 | -0.914 | -2.82 | 2.3 | -2.51 | 11.3 | 2.45 | 4.88 | 4.66 |
| Cc1noc([C@@H]2CC[C@@H]3[C@@H](CCN3S(=O)(=O)c3cccnc3)O2)n1 | -1.26 | 5.41 | 9.76 | -4.15 | -3.12 | 1.67 | 9.89 | 3.62 | 6.93 | 13.4 | 3.12 |
| CC(C)N1CC(C(=O)NCCc2csc(-c3ccncc3)n2)CC1=O (configuration not stated) | -0.366 | 20.8 | 5.98 | -0.897 | 2.26 | -11 | 14.3 | 21 | 6.45 | 16.1 | -6.34 |
| Cc1ccc(C(=O)N2CCC(Oc3ccc(F)cc3F)CC2)c(=O)[nH]1 | -4.74 | 5.26 | 3.18 | -2.22 | -7.52 | 1.53 | 8.69 | 43.4 | 0.49 | 4.88 | -4.43 |
| CCN1CCN(S(=O)(=O)c2cc(Cl)c(Cl)cc2C)CC1 | -2.56 | 2.6 | 5.2 | 3.88 | -3.83 | -4.14 | -4.99 | -8.04 | -28 | 1.24 | 3.26 |
| Cc1cc(CN(C)C(=O)C2CCCN(C(=O)c3ccc(Cl)cc3)C2)no1 (configuration not stated) | -4.75 | -39 | 3.47 | 5.71 | -0.885 | -20.7 | 11.7 | 0.275 | 2.15 | 11.1 | -7.95 |
| COCc1ncn2c1CN(C(=O)C1CC=CC1)CC2 | -10.3 | 2.7 | -2.21 | -3.27 | -2.64 | -1.74 | 3.69 | 2.37 | 6.45 | 11.1 | 0.611 |
| CC(C)NC(=O)CS(=O)(=O)Cc1cc(Cl)c2c(c1)OCCO2 | -2.36 | 20.2 | -6.59 | -0.915 | -0.283 | -1.52 | 0.737 | 13.3 | 7.39 | 24.1 | -5.39 |
| Cc1ccc(NC2CCN(C(=O)c3cc[nH]n3)CC2)nn1 | -0.868 | 0 | 8.84 | 3.52 | -3.01 | 1.53 | 10.7 | -13.4 | -0.49 | -2.44 | 7.64 |
| CCCc1noc(CN(C)C(=O)C2COc3ccccc3C2)n1 (configuration not stated) | -2.56 | 7.79 | -0.0483 | 4.75 | -3.25 | -30.3 | 14.1 | -15.6 | 5.38 | 16.1 | -3.26 |
| Cc1ncc(C(=O)N2C[C@H]3CC[C@@H]2CN(S(=O)(=O)N(C)C)C3)c(C)n1 | -2.89 | 16 | -1.8 | 16.2 | 2.82 | 27.6 | 17.3 | 1.16 | 7.1 | 16.1 | -6.2 |
